Among all 370,000 compounds or so, about 3,300 (0.89%) were called active.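 How the source made its calls: active means activation above the mean of all tested compounds plus 3 SD, computed per campaign excluding outliers beyond control limits (cut at about 13% in these data); inactive means the rest.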 The entries come from a sample that favours actives as a whole.
Biological target: Kallikrein-7 (Homo sapiens) (UniProt P49862)
Experiment: proKLK7 zymogen activators, primary screen, biochemical, fluorescence intensity (AID 652039)
Details: purified proKLK7, EDANS-DABCYL substrate fluorescence; at 7 µM; stronger effect = higher value; 100% is mature enzyme control, 0% vehicle

Chain of Kallikrein-7 (Homo sapiens) (P49862 whole entry, looked up): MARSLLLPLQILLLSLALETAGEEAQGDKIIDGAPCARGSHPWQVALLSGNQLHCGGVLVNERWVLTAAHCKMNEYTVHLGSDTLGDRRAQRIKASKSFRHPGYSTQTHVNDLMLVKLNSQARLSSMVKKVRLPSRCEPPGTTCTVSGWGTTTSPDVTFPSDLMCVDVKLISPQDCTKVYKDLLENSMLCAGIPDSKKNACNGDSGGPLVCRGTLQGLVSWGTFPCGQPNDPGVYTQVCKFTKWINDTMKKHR

activation, active:
Nc1ccc2nn(-c3ccc(Cl)cc3)nc2c1 64.3%
CC(=O)Nc1ccc(-c2cn3cccnc3n2)cc1 64.7%
Cc1ccc(C2Nc3ccccc3C(=O)N2CCN2CCNC2=O)cc1 (stereo not drawn) 39.3%
O=C(OC1CCOC1=O)c1ccc(-c2nc3ccccc3s2)s1 (stereo not drawn) 25.6%
CCc1ccc(-c2cc(C(=O)NCc3ccco3)c3ccccc3n2)s1 41.4%
CCCn1c(=NC(C)=O)c(C(=O)OCC)cc2c(=O)n3ccccc3nc21 24.2%
CCCc1cc(=O)oc2c(C)c(O)c(CN3CCCCC3)cc12 58.8%
COCc1cc(=O)[nH]c2cc(NC(=O)C(F)(F)F)c(C)cc12 466%
O=c1oc2c(CN3CCCCC3)c(O)ccc2c2c1CCCCC2 68.2%
CNC(=O)COC(=O)c1cc(-c2ccc(OC)cc2)nc2ccccc12 113%
CC1CCCN(C(=O)c2cc(-c3ccco3)nc3ccccc23)C1 (stereo not drawn) 38.3%

activation, inactive:
Nn1c(SCC(=O)N2c3ccccc3Sc3ccccc32)nnc1-c1n[nH]c2c1CCC2 0.49%
COc1ccc(CNC(=O)C(C)n2nc(C)c3c(C)n(-c4ccccc4)nc3c2=O)c(OC)c1 (stereo not drawn) 0.01%
CCC(CO)Nc1cccc2c1S(=O)(=O)N(Cc1cn(Cc3ccccc3C(F)(F)F)nn1)Cc1ccccc1O2 (stereo not drawn) 0.4%
COc1ccc(Cn2ccc3ccc(-c4ccc5ccn(Cc6ccccc6C)c5c4)cc32)cc1 -0.6%
CN(C(N)=NC(=O)/C=C/c1ccccc1)C(C#Cc1ccccc1)Cc1ccccc1 (stereo not drawn) -0.15%
COC(=O)C[C@H]1CC[C@H]2[C@H](COc3ccc(NC(=O)C4CC4)cc3C(=O)N2C)O1 -0.05%
COc1ccccc1CNC(=O)COC(=O)CNS(=O)(=O)c1ccc(NC(C)=O)cc1 -0.12%
COc1ccc(-n2c(SCC(=O)Nc3ccccc3-c3ccccc3)nnc2-c2cccnc2)cc1 -0.23%
CN1C[C@]2(C=C3CCCCC3n3c(=O)n(-c4ccccc4)c(=O)n32)N=C1NC(=O)c1ccccc1 (stereo partly drawn) 0.02%
CN(C)c1cc(-c2ccc(F)cc2)oc(=O)c1Cl -0.37%
COc1ccc2c(C(C)c3ccc(N)cc3)cn(C)c2c1 (stereo not drawn) -0.2%
O=C(c1ccncc1)N1CC[C@H]2[C@H](CCCN2Cc2ccc(F)cc2)C1 0.94%
Clc1cccc(Cl)c1OCCOCCNCc1ccccc1 -0.51%
CCOC(=O)N1CCN(C(=O)C[C@@H]2C(=O)N(CCc3ccc(Cl)cc3)C3=CCCC[C@]32C(=O)OCC)CC1 0.7%
CCOC(=O)c1oc2c(CN3CCN(C)CC3)c(O)ccc2c(=O)c1-c1ccc(Br)cc1 0.69%
CCOC(=O)c1c(NC(=S)SC)sc(C(=O)N2CCc3ccccc3C2)c1C 0.73%
COc1cccc2cc(C(=O)N3CCN(C(=O)c4ccccc4)CC3)c(=O)oc12 -0.14%
Clc1ccc(C(Cn2ccnc2)OCc2ccsc2Cl)c(Cl)c1 (stereo not drawn) 0.44%
CCOC(=O)c1csc(NC(=O)C2CCCN(S(=O)(=O)c3ccc(Cl)s3)C2)n1 (stereo not drawn) 0.6%
CC(C)(C)c1ccc(CSc2nnc(-c3cccs3)o2)cc1 -0.23%
CN(C)C(=O)c1nc2ccc(Cl)cn2c1CN1CCN(c2ncccn2)CC1 -1.33%
CCc1c(C)c2ccc(OC3CCCCC3=O)cc2oc1=O (stereo not drawn) 1.85%
COC(=O)[C@@]12CCCCC3=C1N(CCC3)C(=O)[C@H]2CC(=O)NCc1cccc2ccccc12 0.65%
Cc1nc(Nc2ccc(S(=O)(=O)N3CCCC3)cc2)c2nnn(Cc3ccccc3)c2n1 -0.11%
Cc1cc2oc3ccc(NCCC4CCCN4C)cc3c(=O)c2cc1C (stereo not drawn) 0.31%
Cc1ccc(S(=O)(=O)c2cc3c(=O)n4cccc(C)c4nc3n(CCc3ccccc3)c2=N)cc1C 0.37%
COC(=O)[C@]12C[C@H](CC(=O)NCc3ccccc3)C(=O)N(CCc3ccc(OC)c(OC)c3)C1=C[C@H](C(C)(C)C)O[C@@H]2C 0.13%
COc1ccccc1C(=O)COC(=O)CNS(=O)(=O)c1ccc(NC(C)=O)cc1 0.48%
CCN(CC(=O)Nc1c(F)cccc1F)C(=O)c1ccc(-c2ccccc2)cc1 0.37%
CC(=O)Nc1cc(-c2ccccc2F)cn2c(-c3cccc(C(F)(F)F)c3)cnc12 -0.51%
COc1ccc(-n2c(COc3ccccc3)nnc2SCC(=O)Nc2ccc3c(c2)OCO3)cc1 0.59%
CCOc1ccc(-n2c(SCC(=O)Nc3cc(C)c(NC(=O)c4ccccc4)cc3OC)nnc2-c2cccc(Cl)c2)cc1 4.85%
COCc1cc(=O)[nH]c(-c2ccc(C(F)(F)F)cc2)n1 0.23%
CC(C)CSc1nnc(-c2cccnc2)n1Cc1ccccc1 -0.36%
COC(=O)C1CN(CC(C)C)CCS(=O)(=O)N1Cc1ccc(F)cc1 (stereo not drawn) 0.05%
COc1ccc(-c2cc(-c3nnc(SCC(=O)Nc4cccc5ccccc45)n3N)[nH]n2)cc1 0.07%
Cn1cccc1C(=O)NC(=O)COC(=O)Cc1coc2ccc3ccccc3c12 -3.37%
COC(=O)c1ccccc1Oc1c(F)c(F)nc(N2CCOCC2)c1F 0.34%
COc1cccc(NC(=O)COc2cc(C)cc3oc(=O)cc(C)c23)c1 -0.24%
COC(=O)[C@@]12CCCCC=C1N(CCc1ccc(Cl)cc1)C(=O)[C@H]2CC(=O)NCc1ccc(OC)c(OC)c1 -0.01%
COc1ccc(CCNC(=O)COc2cc(C)cc3oc(=O)c(C)c(C)c23)cc1OC -0.02%
CC(C)CNC(=O)OCc1cn(Cc2ccc(F)cc2)nn1 -0.65%
C#CCNC(=O)C[C@H]1C[C@@]2(C(=O)OC)C(=C[C@H](C(C)C)O[C@@H]2C2CC2)N(Cc2ccco2)C1=O 0.24%
O=C(NN1CCOCC1)c1cccc(F)c1 0.32%
Nc1nc2ncccn2c1-c1ccccc1 5.34%
C=CCCC(=O)Nc1nc(C)c(-c2csc(Nc3ccc(Cl)cc3)n2)s1 -1.66%
O=C(CSc1nnc(-c2ccccn2)n1-c1ccc(Cl)cc1)Nc1ccccc1-c1ccccc1 0.1%
